From PubChem
This is a sample that favours compounds with a hit; in the whole collection about 2.4% have one here.
AmpC inh det = Promiscuous and Specific Inhibitors of AmpC Beta-Lactamase (assay with detergent); Potency, µM (titrated, usually from 28.7 µM), without a hit: at the highest dose activity change, negative = inhibition; AID 584, 2007; P00811; 71,000 compounds, 0.09% hits; purified AmpC, nitrocefin hydrolysis with detergent; active = well fitted curve in the direction sought with a large enough effect; inconclusive = small, poorly fitted or top-dose-only effect; also: % is scaled to controls: 0 for no effect and ±100 for the full control effect
Target sequence (P00811 whole entry, looked up): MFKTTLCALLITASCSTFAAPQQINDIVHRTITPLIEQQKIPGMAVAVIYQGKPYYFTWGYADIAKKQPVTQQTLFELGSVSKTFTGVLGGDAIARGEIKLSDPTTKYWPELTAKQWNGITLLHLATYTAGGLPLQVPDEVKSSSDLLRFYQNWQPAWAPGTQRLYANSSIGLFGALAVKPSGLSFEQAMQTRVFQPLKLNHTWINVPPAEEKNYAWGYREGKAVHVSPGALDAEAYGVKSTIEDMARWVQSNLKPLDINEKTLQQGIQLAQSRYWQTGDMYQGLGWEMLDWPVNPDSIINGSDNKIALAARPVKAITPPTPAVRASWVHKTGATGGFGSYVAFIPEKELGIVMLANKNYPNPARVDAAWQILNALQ
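E. coli AmpC (5.3 nM) in 20 mM phosphate pH 7.0 with 0.01% Triton X-100, preincubated 15 min RT with compound; nitrocefin (2 uL of 800 uM stock) hydrolysis followed by 480 nm absorbance every 20 s over 4 min.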
Prx2 Sm inh = Schistosoma Mansoni Peroxiredoxins (Prx2); Schistosoma mansoni peroxiredoxin 2 (Prx2); S. mansoni Prx2 activity coupled to TGR/GSH (TGR is thioredoxin glutathione reductase), NADPH fluorescence loss, qHTS; Potency, µM; 65,000 compounds, 0.07% hits
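Enzyme mix: 100 uM NADPH, 25 nM TGR, 700 uM GSH, 50 nM Prx2 in 100 mM phosphate pH 7.4, 10 mM EDTA, 0.01% Tween-20. 15 min RT with compound; NADPH/GSH added, H2O2 starts reaction; NADPH fluorescence read 8 min.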
AmpC inh no det = Promiscuous and Specific Inhibitors of AmpC Beta-Lactamase (assay without detergent) | P00811 | 71,000 compounds, 1.8% hits | Potency, µM (titrated, usually from 28.7 µM), for inactives: at the top dose activity change, negative = inhibition | AmpC nitrocefin hydrolysis, absorbance 480 nm, no detergent; also: % of control where 0% means no effect
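AmpC, 20 mM phosphate pH 7.0; 15 min cpd preinc, RT; start with nitrocefin (800 uM stock); A480 kinetic read, 20 s intervals, 4 min. No-enzyme wells = negative control.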
Anthrax LT inh = qHTS Assay for Anthrax Lethal Toxin Internalization; Cells, anthrax lethal toxin internalization, FRET ratio (460/530); Potency, µM (doses to about 40 µM), without a hit: at the top dose activity change, negative = inhibition, most hits filed as inhibitors; 70,000 compounds, 0.67% hits; AID 912, 2007; also: % is scaled to controls: 0 for no effect and ±100 for the full control effect; nearly all actives have a fitted effect of over 50% in size
Active calls of the source: *; i = inactive; ? = inconclusive; . = no result shown; [ ] = remark or other dose. Unless noted, calls follow the shape of the full dose curve. Potency is read from the fitted curve at half-maximal effect.

SMILES	AmpC inh det	Prx2 Sm inh	AmpC inh no det	Anthrax LT inh
COc1ccc(OC)c(C2CC(=O)N3CN(c4cccc(Cl)c4)CSC3=C2C#N)c1 (stereo not drawn)	8%	>57	-23%	-30%
O=C(COC(=O)C1CCN(S(=O)(=O)c2cccs2)CC1)c1ccc2c(c1)OCCO2	-3%	>57	-17%	0%
O=C(CSc1nnc(Cc2cc(=O)[nH]c(=O)[nH]2)n1-c1ccc(F)cc1)NC1CCCC1	3%	>57	4µM*[single pt active]	-2%
Brc1ccc2c(c1)c1nc3ccccc3nc1n2CCN1CCOCC1	11%	>57	71%	-3%
COc1ccc(-c2csc(N(CC3CCCO3)C(=O)c3cccs3)n2)cc1 (stereo not drawn)	2%	>57	27%	-26%
Cc1ccc(S(=O)(=O)C2(C(=O)Nc3ccc(F)cc3)CC2)cc1	11%	>57	-7%	-7%
Brc1ccc(-c2nnc3sc(CNC4CCCC4)cn23)cc1	10%	>57	4µM*[single pt active]	-11%
CC(C)[C@H](NC(=O)OC(C)(C)C)c1nnc(S(=O)(=O)Cc2c(F)cccc2Cl)o1	0.79µM*	>57	1.3µM*	.
Cn1c(C(=O)NCCCN2CCCCCC2)cc2c(=O)n(C)c3ccccc3c21	14%	.	130%	4µM*
O=c1cc(-c2ccccc2)oc2c1ccc1ccccc12	-1%	>57	59%	25µM*
CCOC(=O)N1CCC(n2c(SCC(=O)NCc3ccco3)nc3ccsc3c2=O)CC1	-4%	>57	32%	7%
CO/N=C(/C(=O)N[C@@H]1C(=O)N2C(C(=O)O)=C(COC(N)=O)CS[C@H]12)c1ccco1	0.025µM*	.	0.01µM*	-6%
CC(=O)OCC1=C(C(=O)[O-])N2C(=O)[C@@H](NC(=O)CCC[C@@H](N)C(=O)[O-])[C@@H]2SC1.[Zn+2]	-1%	>57	1%	1%
COc1ccccc1S(=O)(=O)Cc1ccc(C(=O)NC2CCCCC2)o1	-1%	>57	12%	-9%
Cc1cc(NC(=O)CCS(=O)(=O)c2nc(-c3ccccc3)cc(C(F)(F)F)n2)no1	-3%	>57	-11%	7.9µM*
Cc1cc(N2CCCN(C)CC2)nc2cc(Cl)ccc12	6%	.	37%	10µM*
Cn1c(=O)oc2cc(S(=O)(=O)N3CCCC(C(=O)N4CCn5c4nc4ccccc45)C3)ccc21 (stereo not drawn)	12%	>57	4µM*[single pt active]	-1%
Cc1cccc(NS(=O)(=O)c2cc(C(=O)OCC(=O)Nc3cc(C)on3)ccc2C)c1	0%	>57	?	-24%
Nc1cccc(-c2nc3ccc(N)cc3s2)c1	-3%	>57	4%	?
CCCC[C@@H]1C[C@H]1C(NC(=O)c1ccco1)c1ccccc1C(F)(F)F (stereo partly drawn)	-4%	>57	-18%	?
CC1CCCCN1CCNC(=O)c1cnn2ccccc12 (stereo not drawn)	14%	.	3.2µM*[single pt active]	-9%
CCCn1nnc(NC(=O)Cc2ccc(Cl)cc2)n1	-4%	>57	-10%	-1%
CCNc1nc(C)cc(COC)c1C#N	11%	.	9%	0%
Cn1nc(-c2ccc(Cl)cc2)c2cc(C(=O)N3CCC(N4CCCCC4)CC3)sc21	16%	>57	44%	-7%
CCOC(=O)CN1c2ccccc2NC(=O)CC1C (stereo not drawn)	13%	>57	4µM*[single pt active]	-6%
SMILES	AmpC inh det	Prx2 Sm inh	AmpC inh no det	Anthrax LT inh
Cc1ccc(S(=O)(=O)Nc2cccc(-c3cn4ccsc4n3)c2)cc1	-1%	>57	6.3µM*	?
CCOC(=O)N/N=C1/C[C@@H](O)[C@@H](O)[C@@H]2[C@H]3C(=O)N(c4ccc(F)cc4F)C(=O)[C@@H]3CC[C@@H]12	.	.	.	7%[8 µM]
COc1ccc(CN2CCNC(=O)C2CC(=O)O)cc1OC (stereo not drawn)	15%	>57	4%	0%
COc1ccccc1OCc1nnc(SCC(=O)c2cc(Cl)ccc2OC)o1	0%	>57	35%	13µM*
COc1ccc(C)cc1NC(=O)c1nnn(Cc2cccc(F)c2)c1N	15%	.	3.2µM*[single pt active]	-6%
CCCCNc1nc(C)nc2c1nc(-c1ccccc1)n2C1CCN(Cc2ccccc2)C1 (stereo not drawn)	10%	.	96%	13µM*
Cc1noc(NS(=O)(=O)c2ccc(NC(=O)COc3ccc(Cl)cc3Cl)cc2)c1C	12%	.	6.3µM*	?
COc1ccc(Cn2c(=O)[nH]c3cc(C(=O)NCCCN4CCCCC4)ccc3c2=O)cc1	2%	>57	24%	6%
COc1ccc(N2CSC3=C(C#N)C(c4cccs4)CC(=O)N3C2)cc1 (stereo not drawn)	-6%	>57	-22%	?
CCOC(=O)N1CCC(Nc2c(OCC)c(=O)c2=O)CC1	12%	>57	4µM*[single pt active]	-7%
CN(C)c1cccc(C(=O)Nc2cccc(F)c2)c1	-5%	>57	-13%	.
Cc1cc(C)n(-c2nnc(C)c(=O)[nH]2)n1	-1%	.	-3%	-11%
O=C(NCCC1=CCCCC1)C1CC(=O)N(C2CCCCCC2)C1 (stereo not drawn)	-2%	>57	83%	-12%
Cc1ccc(C)c2[nH]c(=O)c(CN(CCN3CCCC3)C(=O)Nc3cccc(Cl)c3)cc12	-3%	>57	98%	7.9µM*
COc1ccccc1OCCn1cc(C(=O)c2ccco2)c2ccccc21	6%	>57	6%	10µM*
CC1Cn2c(nnc2-c2cccc(N)c2)S1 (stereo not drawn)	14%	>57	7%	3%
COc1ccccc1NC(=O)CC(=O)CSc1nnc(-c2ccc(C)cc2)n1C	5%	>57	41%	-2%
COc1cc(NC(=O)c2cc3c(=O)n(C)c4ccccc4c3n2C)cc(OC)c1OC	11%	>57	24%	6%
COCCNC(=O)c1cc2c(-c3ccc(Cl)cc3)nn(C)c2s1	11%	>57	128%	-22%
CC1(C)S[C@@H]2[C@H](NC(=O)C3(N)CCCCC3)C(=O)N2[C@H]1C(=O)O	0.013µM*	>57	0.0063µM*	-12%[3.58 µM]
COc1cccc2c1C(=O)c1c(O)c3c(c(O)c1C2=O)C[C@](O)(C(=O)CO)C[C@@H]3O[C@H]1C[C@H](N)[C@@H](O)[C@H](C)O1	-2%[5.75 µM]	>57	2%[5.75 µM]	0%[8 µM]
CCOC(=O)C1C(=O)Oc2ccc3ccccc3c2C1C1CCOC1=O (stereo not drawn)	14%	>57	4µM*[single pt active]	-11%
Cn1c(=O)cc(SCC(=O)N2CCN(Cc3ccc4c(c3)OCO4)CC2)c2ccccc21	-5%	>57	162%	8%
C=CCc1ccc(O)c(OC)c1	10%	.	15%	-2%
Cc1ccc2c(c1)NC(=O)C(CC(=O)NCCCN1CCCCC1C)O2 (stereo not drawn)	10%	>57	25%	-12%
